Data on 57 sequences can be found in publication PMC9838217, “Structure of SALL4 zinc finger domain reveals link between AT-rich DNA binding and Okihiro syndrome”.

Assay [1] addresses T1, SALL4 ZFC4 R900W (HT-SELEX) (Mus musculus, UniProt Q8BX22 870-940, R900W).
T1 sequence: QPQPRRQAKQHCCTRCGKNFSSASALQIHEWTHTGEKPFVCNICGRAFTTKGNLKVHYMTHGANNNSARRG
The assay can be described thus: HT-SELEX; high values mean tight binding. Conditions: protein: recombinant; vector His6-GST; dsDNA, one strand shown. The method, boiled down:
(§1)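 Purified recombinant mouse SALL4 zinc finger cluster 4 (residues 870–940, 1 µg) was incubated with library DNA (1.5 µg first cycle, 200 ng later) in 100 µl buffer (10 mM Tris–HCl pH 7.5, 50 mM NaCl, poly(dI-dC), DTT) for 10 min at room temperature. Ni2+ bead-captured complexes were washed, PCR-amplified and reselected for up to 6 cycles, in triplicate, then MiSeq-sequenced and scanned for 6-mers. Binding signal is each canonical k-mer's read fraction as fold change versus the initial random library.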

Assay [2] has as its target T2, SALL4 ZFC4 G921D (HT-SELEX) (Mus musculus, UniProt Q8BX22 870-940, G921D).
T2 sequence: T1 sequence with W31R, G52D
The assay can be described thus: HT-SELEX; high values mean tight binding. The following applies: protein: recombinant; vector His6-GST; dsDNA, one strand shown. Put shortly: as §1

Positions count from the first letter of the chain named.

On to ACCGCT, for which the binding signal stood at 0.31 ± 0.02 fold-change vs cycle 0 in assay [1] and 0.44 ± 0.0953 fold-change vs cycle 0 in assay [2].

In the case of CGCTGC, the results for the binding signal in assay [1] and in assay [2] were 0.0919 ± 0.0151 fold-change vs cycle 0 and 0.201 ± 0.0834 fold-change vs cycle 0, respectively.

Consider ACCCCC, for which the binding signal was found to be 0.324 ± 0.0114 fold-change vs cycle 0 in assay [1] and 0.419 ± 0.0596 fold-change vs cycle 0 in assay [2].

In the case of CGTCGC, the binding signal in assay [1] turned out to be 0.097 ± 0.00631 fold-change vs cycle 0; in assay [2] it was 0.194 ± 0.077 fold-change vs cycle 0.

As for GCGAGA, the binding signal turned out to be 0.334 ± 0.0226 fold-change vs cycle 0 in assay [1] and 0.472 ± 0.0669 fold-change vs cycle 0 in assay [2].

In the case of ACGCGA, the figures for the binding signal in assay [1] and in assay [2] were 0.245 ± 0.0174 fold-change vs cycle 0 and 0.365 ± 0.0478 fold-change vs cycle 0, respectively.

For GCCGGC, the binding signal in assay [1] amounted to 0.0318 ± 0.0022 fold-change vs cycle 0; in assay [2] it was 0.112 ± 0.0697 fold-change vs cycle 0.

For the sequence TGGCCA, the binding signal in assay [1] was 0.236 ± 0.00832 fold-change vs cycle 0; in assay [2] it was 0.386 ± 0.0718 fold-change vs cycle 0.

Turning to CGGAGC, the binding signal in assay [1] is 0.166 ± 0.00611 fold-change vs cycle 0; in assay [2] it was 0.286 ± 0.0677 fold-change vs cycle 0.

As for CGCCCC, the binding signal was determined as 0.0728 ± 0.00775 fold-change vs cycle 0 in assay [1] and 0.173 ± 0.0648 fold-change vs cycle 0 in assay [2].

Regarding CGCCAA, the binding signal in assay [1] turned out to be 0.185 ± 0.0197 fold-change vs cycle 0; in assay [2], 0.316 ± 0.0834 fold-change vs cycle 0.

For GGGCCA, the binding signal in assay [1] worked out at 0.129 ± 0.0234 fold-change vs cycle 0; in assay [2] it was 0.254 ± 0.0851 fold-change vs cycle 0.

GGGCCC: the binding signal stood at 0.0676 ± 0.00899 fold-change vs cycle 0 in assay [1] and 0.178 ± 0.0632 fold-change vs cycle 0 in assay [2].

ACGCCC: the binding signal was 0.137 ± 0.0108 fold-change vs cycle 0 in assay [1] and 0.25 ± 0.0577 fold-change vs cycle 0 in assay [2].

On to CGCAAG, for which the binding signal in assay [1] was 0.289 ± 0.0102 fold-change vs cycle 0; in assay [2] it was 0.411 ± 0.0549 fold-change vs cycle 0.

As to CGTGCC, the binding signal was determined as 0.121 ± 0.0106 fold-change vs cycle 0 in assay [1] and 0.246 ± 0.0768 fold-change vs cycle 0 in assay [2].

As to GCTAGC, the binding signal was found to be 0.329 ± 0.0178 fold-change vs cycle 0 in assay [1] and 0.477 ± 0.0879 fold-change vs cycle 0 in assay [2].

Consider GCCAGA, for which the binding signal in assay [1] is 0.289 ± 0.0233 fold-change vs cycle 0; in assay [2], 0.414 ± 0.0657 fold-change vs cycle 0.

Take ACGGCA: the values for the binding signal in assay [1] and in assay [2] were 0.221 ± 0.00749 fold-change vs cycle 0 and 0.353 ± 0.0815 fold-change vs cycle 0, respectively.

Take GCCGGA: the binding signal worked out at 0.106 ± 0.00682 fold-change vs cycle 0 in assay [1] and 0.224 ± 0.0644 fold-change vs cycle 0 in assay [2].

In the case of CCGCCG, the values for the binding signal in assay [1] and in assay [2] were 0.0347 ± 0.00309 fold-change vs cycle 0 and 0.117 ± 0.0571 fold-change vs cycle 0, respectively.

With AGCGCA, the binding signal in assay [1] worked out at 0.18 ± 0.00997 fold-change vs cycle 0; in assay [2] it was 0.305 ± 0.097 fold-change vs cycle 0.

Turning to CCAGCC, the binding signal in assay [1] is 0.149 ± 0.0151 fold-change vs cycle 0; in assay [2], 0.273 ± 0.0654 fold-change vs cycle 0.

CCCGCA: the values for the binding signal in assay [1] and in assay [2] were 0.139 ± 0.0116 fold-change vs cycle 0 and 0.246 ± 0.066 fold-change vs cycle 0, respectively.

For CTGGCC, the binding signal amounted to 0.139 ± 0.00982 fold-change vs cycle 0 in assay [1] and 0.255 ± 0.0712 fold-change vs cycle 0 in assay [2].

With GGGGAC, the results for the binding signal in assay [1] and in assay [2] were 0.299 ± 0.0209 fold-change vs cycle 0 and 0.403 ± 0.0552 fold-change vs cycle 0, respectively.

As for CACGCG, the values for the binding signal in assay [1] and in assay [2] were 0.116 ± 0.0104 fold-change vs cycle 0 and 0.214 ± 0.0541 fold-change vs cycle 0, respectively.

In the case of GCCGTA, the binding signal in assay [1] was found to be 0.228 ± 0.00567 fold-change vs cycle 0; in assay [2], 0.345 ± 0.066 fold-change vs cycle 0.

GTGTTA: the binding signal in assay [1] is 1.37 ± 0.0667 fold-change vs cycle 0; in assay [2], 1.31 ± 0.0659 fold-change vs cycle 0.

Turning to CGGGTC, the binding signal in assay [1] was determined as 0.212 ± 0.0149 fold-change vs cycle 0; in assay [2], 0.342 ± 0.0694 fold-change vs cycle 0.

Consider GCGCAC, for which the binding signal in assay [1] was found to be 0.0689 ± 0.0069 fold-change vs cycle 0; in assay [2], 0.167 ± 0.0842 fold-change vs cycle 0.

On to CACGCC, for which the figures for the binding signal in assay [1] and in assay [2] were 0.137 ± 0.0218 fold-change vs cycle 0 and 0.251 ± 0.0597 fold-change vs cycle 0, respectively.

Turning to GCACCA, the values for the binding signal in assay [1] and in assay [2] were 0.324 ± 0.0178 fold-change vs cycle 0 and 0.451 ± 0.0674 fold-change vs cycle 0, respectively.

For CCACGC, the binding signal was 0.141 ± 0.0119 fold-change vs cycle 0 in assay [1] and 0.248 ± 0.0561 fold-change vs cycle 0 in assay [2].

Consider CGGGAC, for which the binding signal in assay [1] came to 0.202 ± 0.00689 fold-change vs cycle 0; in assay [2], 0.33 ± 0.0639 fold-change vs cycle 0.

In the case of CCTGGC, the figures for the binding signal in assay [1] and in assay [2] were 0.162 ± 0.00687 fold-change vs cycle 0 and 0.281 ± 0.075 fold-change vs cycle 0, respectively.

For the sequence CAGCGA, the binding signal in assay [1] came to 0.275 ± 0.0083 fold-change vs cycle 0; in assay [2], 0.404 ± 0.0764 fold-change vs cycle 0.

As for CAGGCC, the binding signal in assay [1] is 0.16 ± 0.0134 fold-change vs cycle 0; in assay [2] it was 0.277 ± 0.0643 fold-change vs cycle 0.

On to AAGCGC, for which the binding signal is 0.162 ± 0.0133 fold-change vs cycle 0 in assay [1] and 0.302 ± 0.0877 fold-change vs cycle 0 in assay [2].

CGGGCA: the figures for the binding signal in assay [1] and in assay [2] were 0.116 ± 0.00794 fold-change vs cycle 0 and 0.223 ± 0.0617 fold-change vs cycle 0, respectively.

As for ACAGCG, the figures for the binding signal in assay [1] and in assay [2] were 0.265 ± 0.00461 fold-change vs cycle 0 and 0.381 ± 0.0624 fold-change vs cycle 0, respectively.

For the sequence ACACGC, the binding signal turned out to be 0.297 ± 0.0275 fold-change vs cycle 0 in assay [1] and 0.43 ± 0.0602 fold-change vs cycle 0 in assay [2].

For the sequence CCGCAC, the binding signal in assay [1] came to 0.118 ± 0.0077 fold-change vs cycle 0; in assay [2], 0.22 ± 0.0597 fold-change vs cycle 0.

Consider CTGCAC, for which the binding signal in assay [1] stood at 0.345 ± 0.044 fold-change vs cycle 0; in assay [2], 0.47 ± 0.0692 fold-change vs cycle 0.

On to CGGCAA, for which the binding signal in assay [1] was 0.19 ± 0.00924 fold-change vs cycle 0; in assay [2], 0.324 ± 0.0774 fold-change vs cycle 0.

Consider CAATAG, for which the binding signal in assay [1] was 1.34 ± 0.0439 fold-change vs cycle 0; in assay [2] it was 1.31 ± 0.0578 fold-change vs cycle 0.

As to GGCGGA, the binding signal in assay [1] turned out to be 0.12 ± 0.0101 fold-change vs cycle 0; in assay [2], 0.238 ± 0.0604 fold-change vs cycle 0.

With AACGGC, the results for the binding signal in assay [1] and in assay [2] were 0.225 ± 0.0115 fold-change vs cycle 0 and 0.356 ± 0.0593 fold-change vs cycle 0, respectively.

For CTCGCA, the figures for the binding signal in assay [1] and in assay [2] were 0.319 ± 0.0197 fold-change vs cycle 0 and 0.471 ± 0.0656 fold-change vs cycle 0, respectively.

As for ACCGAC, the binding signal in assay [1] came to 0.345 ± 0.0112 fold-change vs cycle 0; in assay [2], 0.497 ± 0.0584 fold-change vs cycle 0.

As to CTTCGC, the figures for the binding signal in assay [1] and in assay [2] were 0.34 ± 0.0357 fold-change vs cycle 0 and 0.455 ± 0.0772 fold-change vs cycle 0, respectively.

As for CCCAGC, the binding signal turned out to be 0.179 ± 0.0134 fold-change vs cycle 0 in assay [1] and 0.297 ± 0.0797 fold-change vs cycle 0 in assay [2].

For CGCGGA, the binding signal in assay [1] is 0.105 ± 0.00959 fold-change vs cycle 0; in assay [2] it was 0.199 ± 0.0519 fold-change vs cycle 0.

Regarding CCCCCG, the binding signal in assay [1] was determined as 0.133 ± 0.00946 fold-change vs cycle 0; in assay [2], 0.239 ± 0.0586 fold-change vs cycle 0.

For the sequence CCACGG, the results for the binding signal in assay [1] and in assay [2] were 0.219 ± 0.0185 fold-change vs cycle 0 and 0.334 ± 0.0695 fold-change vs cycle 0, respectively.

Regarding ACGGGC, the binding signal in assay [1] came to 0.131 ± 0.00526 fold-change vs cycle 0; in assay [2] it was 0.241 ± 0.0805 fold-change vs cycle 0.

Turning to GCCGAA, the binding signal was determined as 0.189 ± 0.0081 fold-change vs cycle 0 in assay [1] and 0.319 ± 0.0704 fold-change vs cycle 0 in assay [2].
